The sample as a whole holds a higher share of hits than the screen did.
DUX4 inh: DUX4-mediated transcription inhibition. 293T-iDUX4 ZSCAN4-Gaussia luciferase reporter, 24 h; stronger effect = lower value. 37,000 compounds, 0.8% hits. activity change, negative = inhibition, % (test concentration not listed);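 active means mean inhibition of at least 10% in the main channel, exceeding the control channel by a set limit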;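 further: 0% = median of neutral control wells and -100% = median of positive control wells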
Numbers without * were called inactive; ! = not confirmed by another sample.

SMILES	DUX4 inh
CCCNC(=O)Nc1ccc2c(c1)C(=O)N(C)[C@H]1CC[C@@H](CC(=O)NCc3ccccc3)O[C@H]1CO2	-1
O=C(CN1CCOCC1)N1CCCCN2[C@H](CO)[C@H](c3ccc(/C=C/c4ccccc4)cc3)[C@H]2C1	5
O=C(C[C@@H]1C[C@H]2c3cc(NC(=O)CC4CC4)ccc3O[C@H]2[C@H](CO)O1)NCc1ccccn1	1
COCC(=O)NC[C@@H]1[C@H](c2ccc(C3=CCCC3)cc2)[C@@H](CO)N1C(=O)C1CC1	-4
CC(C)C#Cc1ccc([C@H]2[C@@H](CO)N3CCCCN(C(=O)c4ccc(F)cc4)C[C@H]23)cc1	-40*
CN1C(=O)c2cc(NC(=O)c3ccc(F)c(F)c3)ccc2OC[C@@H]2O[C@@H](CC(=O)N[C@@H]3CCN(Cc4ccccc4)C3)CC[C@@H]21	-6
O=S(=O)(c1ccccc1)N1CCCCN2[C@@H](CO)[C@H](c3ccc(C#CC4CCCC4)cc3)[C@@H]2C1	4
CC[C@H]1CC=CC[C@H](C)Oc2ccccc2C(=O)N(C)[C@@H](C(C)C)C(=O)N1 (mixture of isomers)	1
COc1ccc2c3c([nH]c2c1)[C@H](CO)N(Cc1cc(F)ccc1F)CC31CCN(C(=O)CN(C)C)CC1	-9
C[C@@H]1CN([C@@H](C)CO)S(=O)(=O)c2ccc(C3=CCCC3)cc2O[C@H]1CN(C)C(=O)c1ccccn1	7
CCC(=O)N(C)C[C@H]1Oc2ncc(C#CC(C)C)cc2C(=O)N([C@H](C)CO)C[C@@H]1C	3
COc1ccc2c3c([nH]c2c1)[C@H](CO)N(Cc1ccncc1)CC31CN(C(=O)Cc2ccncc2)C1	12
COc1ccccc1C#Cc1ccc2c(c1)[C@@H]1[C@@H](CCN1C(=O)c1ccc(F)cc1)[C@H](CO)N2	-7
O=C(c1cccnc1)N1CC[C@H]2[C@H](CO)Nc3ccc(C#Cc4cccnc4)cc3[C@H]21	9
COc1ccc2c3c(n(C)c2c1)[C@H](CO)N(C)CC31CN(C(=O)c2cccnc2)C1	10
CC(C)CC#Cc1ccc([C@@H]2[C@@H](CO)N3C(=O)CN(C(=O)Cc4ccccc4)C[C@@H]23)cc1	-10
O=C(NC1CCCC1)N1CC(=O)N2[C@H](C1)[C@@H](c1ccc(-c3cccnc3)cc1)[C@@H]2CO	3
COc1cccc(S(=O)(=O)N2CCCCN3[C@H](CO)[C@H](c4ccc(C#CC5CC5)cc4)[C@@H]3C2)c1	-1
Fc1cccc(CN2[C@@H]3CNC[C@H]2C3c2ccc(-c3ccccc3)cc2)c1 (stereo partly specified)	16
OC[C@H]1[C@H](c2ccc(C#Cc3cccnc3)cc2)[C@@H]2CN(Cc3ccccc3F)CCCCN12	-38*
COc1ccc(C#Cc2ccc([C@@H]3[C@H](CO)N4CCCCN(Cc5ccncc5)C[C@@H]34)cc2)cc1	0
Cc1ccccc1S(=O)(=O)N1CCCCN2[C@H](C1)[C@@H](c1ccc(-c3cccc(F)c3)cc1)[C@@H]2CO	7
C[C@H]1CN([C@@H](C)CO)C(=O)c2c(c3ccccc3n2C)-c2ccccc2CO[C@@H]1CN(C)C(=O)c1ccc(F)cc1	-32*
O=C(c1cccc(F)c1)N1CCCCN2[C@H](C1)[C@H](c1ccc(/C=C/c3ccccc3)cc1)[C@@H]2CO	-9
OC[C@H]1Nc2ccc(-c3cccc(F)c3)cc2[C@H]2[C@@H]1CCN2Cc1ccc(F)cc1	-32*
SMILES	DUX4 inh
COc1ccc2c3c([nH]c2c1)[C@H](CO)N(C(=O)c1ccncc1)CC31CN(Cc2cccnc2)C1	23
Cc1cccc(S(=O)(=O)N2C[C@@H]3N[C@H](C2)C3c2ccc(-c3ccccc3C)cc2)c1 (stereo partly specified)	-73*!
COc1ccc(C#Cc2ccc3c(c2)[C@H]2[C@H](CCN2C(=O)c2ccccc2F)[C@H](CO)N3)cc1	-32*
CCCN1[C@@H]2Cn3c(ccc(/C=C/c4ccccc4)c3=O)[C@H]1[C@@H](C(=O)NCC1CC1)[C@@H]2CO	-8
O=C(CN1CCOCC1)N1CC(=O)N2[C@H](CO)[C@@H](c3ccc(/C=C/c4ccccc4)cc3)[C@H]2C1	8
O=C(C[C@@H]1C=C[C@H](NC(=O)C2CC2)[C@H](CO)O1)NCc1ccncc1	5
O=C(c1ccc(F)cc1)N1CC[C@@H]2[C@H](CO)Nc3ccc(C#Cc4ccccc4F)cc3[C@@H]21	-30*
CN(C)C(=O)c1cccc(-c2ccc(C3[C@@H]4CN(Cc5cncnc5)C[C@H]3N4)cc2)c1 (stereo partly specified)	14
N#C[C@@H]1[C@@H](c2ccc(-c3cccc(F)c3)cc2)[C@@H](CO)N1C(=O)c1cccnc1	3
O=C(C1CCCC1)N1CC2(C1)[C@H](c1ccccc1)[C@@H](CO)N2Cc1ccccc1F	-45*
COCC#Cc1ccc([C@@H]2[C@H]3CN(Cc4cccnc4)CCCCN3[C@H]2CO)cc1	6
CN1c2ccc(Br)cc2[C@H]2[C@H](CCN2C(=O)Cc2ccccc2)[C@H]1CO	8
COc1ccc2c3c([nH]c2c1)[C@H](CO)N(Cc1ccncc1)CC31CN(S(C)(=O)=O)C1	9
N#Cc1cccc(-c2ccc3c(c2)[C@H]2[C@H](CCN2C(=O)c2ccncc2)[C@@H](CO)N3)c1	7
O=C(c1ccccn1)N1CC[C@@H]2[C@@H](CO)Nc3ccc(-c4ccccc4F)cc3[C@@H]21	13
COc1ccccc1C#Cc1ccc2c(c1)[C@@H]1NCC[C@@H]1[C@H](CO)N2	-23*
COc1ccc2c3c([nH]c2c1)[C@H](CO)N(Cc1ccc(F)cc1)CC31CN(C(C)=O)C1	-3
O=C(c1cccc(F)c1)N1CCCCN2[C@H](CO)[C@H](c3ccc(-c4ccccc4)cc3)[C@H]2C1	3
COc1ccc(S(=O)(=O)Nc2ccc3c(c2)C(=O)N([C@H](C)CO)C[C@H](C)[C@@H](CN(C)Cc2ccncc2)O3)cc1	-1
N#Cc1cccc(-c2ccc([C@@H]3[C@@H](CO)N4CCCCN(Cc5ccccc5F)C[C@H]34)cc2)c1	-33*
CN1c2ccc(-c3ccccc3F)cc2[C@H]2[C@H](CCN2S(=O)(=O)c2ccccc2)[C@@H]1CO	12
CCCN1[C@@H]2Cn3c(ccc(-c4ccccc4)c3=O)[C@H]1[C@@H](C(=O)NCCCN1CCOCC1)[C@@H]2CO	3
COc1cccc(S(=O)(=O)N2C[C@@H](O)COC[C@@H]3O[C@@H](CC(=O)Nc4ccccc4)CC[C@H]32)c1	-5
CCCC(=O)N1CC2(C1)CN(Cc1ccc(Cl)cc1)[C@@H](CO)c1[nH]c3cc(OC)ccc3c12	-85*
COc1cc(CN2[C@@H]3CNC[C@H]2C3c2ccc(/C=C/c3ccccc3)cc2)cc(OC)c1 (stereo partly specified)	13
SMILES	DUX4 inh
O=C(Nc1cc(F)ccc1F)N[C@@H]1CC[C@H](CC(=O)N2CCc3ccccc3C2)O[C@@H]1CO	-9
Cc1cccc(-c2ccc([C@@H]3[C@@H](CO)N4CCCCN(CCC(F)(F)F)C[C@H]34)cc2)c1	14
O=C(Cc1ccccc1)N1CC[C@H]2[C@H](CO)Nc3ccc(C#Cc4ccccc4)cc3[C@H]21	9
OC[C@H]1Nc2ccc(-c3cccc(F)c3)cc2[C@@H]2[C@H]1CCN2Cc1ccc(F)cc1	-24*
O=C(c1cccnc1)N1CC2(C1)[C@H](c1ccccc1)[C@H](CO)N2C(=O)C1CCC1	-3
C[C@H]1CN([C@@H](C)CO)C(=O)c2c(c3ccccc3n2C)-c2ccccc2CO[C@H]1CN(C)C	6
